Pf Dd2 inh = Plasmodium falciparum Dd2 growth inhibition. P. falciparum Dd2 growth, SYBR Green, 72 h. Potency, µM (highest dose often 28.9 µM), for inactives: top-dose activity, negative = inhibition, hits mostly inhibitors. 120,000 tested, 4.3% active. AID 1347417; active means well fitted inhibition curve with a large enough effect;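 further: plate controls were DMSO vehicle for no effect and reference drug for full effect; nearly all actives have a fitted effect of over 65% in size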
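Infected erythrocytes (Dd2, 0.3% parasitemia, 2.5% hematocrit final) are added to compound in RPMI-1640/Albumax II medium, grown 72 h at 37C in low oxygen, then lysed with saponin/Triton-X containing SYBR Green and read by fluorescence.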
* = called active by the depositor; i = inactive; [ ] = another dose, or the depositor's remark. The sample as a whole holds a higher share of hits than the screen did. Potency means the concentration at half of the fitted maximal effect.

SMILES	Pf Dd2 inh
Cc1sc2ccn(Cc3ccc(F)cc3)c(=O)c2c1C(=O)NC1CCCC1	i
CC(Cn1cncn1)NCc1cc(=O)c2cc(F)ccc2[nH]1 (stereo not drawn)	11.6%
CCN1c2cc(C(=O)NCc3cccc(C)c3)ccc2C(=O)N2CCCCC21 (stereo not drawn)	i
CCn1ncc(N2CCC(NC(=O)c3ccc(OC)cc3C)CC2)cc1=O	-11.3%
C=CCn1c(CN2CCC3(CC(=O)NC3=O)C2)nc2ccccc21 (stereo not drawn)	-7.9%
CCC(=O)N1C[C@@H]2CCCN3CCC[C@@H]([C@H]23)[C@H]1CCCC(=O)NC	-7.4%
CC(=O)c1ccc(NC(=O)Cn2ccn3nc(-c4ccc(F)cc4)c(CO)c3c2=O)cc1	8.9%
COc1ccc(C(=O)NC2CCCN(c3cc(-c4ccccc4)[nH]n3)C2)cc1OC (stereo not drawn)	-18.8%
Cc1sc2cc(C(=O)NC(C)(C)C)[nH]c2c1CN1CCCCC1	-8.7%
COc1ccc(CN2C(=O)CO[C@H]3CN(CC4CC4)C[C@H]32)cc1	i
CN(C1CCOCC1)C1CCN(C(=O)c2ccccc2Cl)CC1	-6.3%
COc1ccc(CNS(=O)(=O)c2cc3c(cc2Cl)NC(=O)CO3)cc1	38.0%[0.594 µM]
CCc1nc2c(c(-c3ccc(O)cc3)n1)CCN(C(=O)c1ccc(OC)cc1)CC2	i
O=C(Nc1cc(F)c(F)c(F)c1)N1CCC(OC2CCN(Cc3ccccc3)CC2)CC1	i
Cc1ccc(S(=O)(=O)c2cn(Cc3cccc(C)c3)c3cc4c(cc3c2=O)OCO4)cc1	-10.9%
Cn1nccc1CN1CCCC2(CNc3ccccc3[S+](=O)([O-])N2)C1 (stereo not drawn)	-3.0%
CCOC(=O)N1CCc2c(sc3c2c(=O)n(Cc2ccccc2)c(=O)n3CC(=O)Nc2cccc(CC)c2)C1	7.08µM*
CN1C(=O)COC[C@@H]1[C@H](O)c1ccc(NC(=O)c2cnccn2)cc1	-16.0%[44.1 µM]
Cn1cc(CN2C[C@@H]3C[C@H](C2)c2ccc(NC(=O)c4cccs4)c(=O)n2C3)c2ccccc21	7.94µM*
CN(CCCc1nccn1C)C(=O)[C@H]1CNC[C@H](C(=O)N2CCOCC2)C1	-6.3%
CCc1ccc(-n2nc(C)c3c(C(=O)N4CCN(c5cccc(Cl)c5)CC4)cc(C)nc32)cc1	11.2µM*
CC(C)c1noc(C2CCCN(Cc3cccnc3)CCC(=O)NCC2)n1 (stereo not drawn)	0.1%
O=C1NC(=NC2CCCCC2)C2(CCCN(Cc3ccccc3)C2)N1c1cc(F)cc(F)c1 (stereo not drawn)	7.08µM*
CN(Cc1cc2n(n1)CCNC2)Cc1cnc(-c2ccccc2)s1	-6.5%
CCN1c2cc(C(=O)Nc3ccc(Cl)c(C)c3)ccc2C(=O)N2CCCCCC21 (stereo not drawn)	6.31µM*
SMILES	Pf Dd2 inh
CCn1cc(S(=O)(=O)N2CCCC(c3nn[nH]n3)C2)cn1 (stereo not drawn)	19.4%
COc1ccc(OC)c(S(=O)(=O)NCC(=O)N2CCCCCNC(=O)CC2c2ccccc2)c1 (stereo not drawn)	i
COCc1cc(N2CCC(c3cccc(OC)c3OC)C2)ncn1 (stereo not drawn)	-10.6%
Cc1ccsc1CN(Cc1ccco1)c1cnc(S(C)(=O)=O)nc1C(=O)Nc1ccc(Cl)cc1	4.47µM*
Cc1nc(-c2ccccc2OC2CN(S(=O)(=O)c3c(C)nn(C)c3C)C2)no1	5.1%
CCc1cccc(C)c1NC(=O)Cn1c(N(C)Cc2ccccc2)nc(C)cc1=O	11.2µM*
COc1ccc(CN2CC3(CCN(C(=O)c4cn[nH]c4-c4ccc(F)cc4)CC3)C2=O)cc1	-2.0%
COc1ccc(NC(=O)Cn2c(=O)n(CC(=O)NCCc3ccccc3)c(=O)c3ccccc32)cc1	19.1%
O=C(C1CCN(C(=O)N2CC3CC(C2)[C@H]2CCCC(=O)N2C3)CC1)N1CCN(C2CCCCC2)CC1 (stereo partly drawn)	i
COc1ccc(C2=C(C(C)=O)Sc3nnc(-c4ccc(Cl)cc4)n3N2C(C)=O)cc1OC	1.41µM*
CCCOCCNC(=O)c1c(C)noc1-c1ccc2c(c1)OCO2	13.6%
O=C(NC1CC1)c1ccc2nnc(-c3ccc(C(F)(F)F)cc3)n2c1	4.1%
CCOCCn1c(=O)n(CC[C@H](O)c2ccccc2)c2cc(C(=O)O)cnc21	21.2%
CN(C)Cc1nnc(C2CCN(C(=O)c3nc(N)nc4c3CCCC4)CC2)n1C	-21.9%
CCC(Sc1nc2ccccc2c2nc(CCc3c(C)n[nH]c3C)nn12)C(=O)Nc1ccc(F)cc1 (stereo not drawn)	7.94µM*
O=C(O)CCC(=O)N1CCCC2(Cc3ccccc3N(C(=O)C3CCCC3)C2)C1 (stereo not drawn)	6.1%
CCCN(C(=O)C(=O)Nc1ccc2nc3n(c(=O)c2c1)CCCCC3)c1ccc(OCC)cc1	-16.3%
